Data: PubChem BioAssay AID1209 (Sanford-Burnham Center for Chemical Genomics, 2008)
Out of some 190,000 compounds screened, about 810 (0.43%) were called active. Cut-off read from the data, not from the text of the source: active = inhibition above about 50%; inactive = the rest. This excerpt belongs to a sample that is enriched for actives.

What follows are compounds tested against Mannose-6-phosphate isomerase (Homo sapiens) (UniProt P34949) (assay: inhibitors of human PMI, primary screen, biochemical, fluorescence intensity, coupled assay (AID 1209;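 note: plate controls were DMSO vehicle for no effect and wells lacking substrate for full effect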)). Details: purified PMI enzyme, at 20 µM, active compounds read high.
Chain of Mannose-6-phosphate isomerase (Homo sapiens) (P34949 whole entry, looked up): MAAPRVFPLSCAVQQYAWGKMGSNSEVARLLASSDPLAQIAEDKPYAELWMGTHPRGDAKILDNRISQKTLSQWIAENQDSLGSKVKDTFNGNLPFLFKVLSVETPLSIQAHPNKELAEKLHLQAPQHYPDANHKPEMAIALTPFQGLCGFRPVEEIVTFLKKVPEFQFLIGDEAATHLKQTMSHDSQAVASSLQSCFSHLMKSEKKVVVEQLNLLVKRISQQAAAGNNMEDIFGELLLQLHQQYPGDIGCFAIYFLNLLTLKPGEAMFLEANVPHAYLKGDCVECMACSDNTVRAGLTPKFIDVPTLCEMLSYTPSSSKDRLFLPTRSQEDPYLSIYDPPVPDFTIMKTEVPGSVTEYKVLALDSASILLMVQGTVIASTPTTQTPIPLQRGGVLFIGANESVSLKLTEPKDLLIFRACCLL

| SMILES | inhibition |
| --- | --- |
| O=C(NCCc1c[nH]c2ccccc12)C(=O)NCC1OCCN1S(=O)(=O)c1ccc(Cl)cc1 (centres undefined) | 10% (inactive) |
| Cn1ccnc1Sc1cc(NCCCO)c([N+](=O)[O-])c2nonc12 | -0.6% (inactive) |
| CCOC(=O)C(Nc1ccc2ccccc2c1)C(=O)OCC | 60.3% (active) |
| CC1(C)Cc2c(c(N3CCCC3)nc3sc4c(N5CCN(CCO)CC5)ncnc4c23)CO1 | -22.8% (inactive) |
| O=C(CN1CCCC1)Nc1ccc(F)cc1 | -11.5% (inactive) |
| O=c1cc(-c2ccc(O)c(O)c2)oc2c(C3O[C@H](CO)[C@@H](O)[C@H](O)[C@H]3O)c(O)cc(O)c12 (some centres undefined) | 51.9% (active) |
| COc1cccc(N2C(=O)/C(=C\c3cccs3)NC2=S)c1 | -20.3% (inactive) |
| CN(C)C(=S)Nn1c(-c2ccccc2)nc2ccccc2c1=O | 4.8% (inactive) |
| COc1ccc(OC)c(NC(=O)c2cc3c(=O)n4ccccc4nc3n2C)c1 | -10.9% (inactive) |
| CCC(C)C1=CC(=Nc2c(C)n(C)n(-c3ccccc3)c2=O)C=C(C(C)CC)C1=O (centres undefined) | 52.2% (active) |
| CCOC(=O)N1CCN(c2cc(NCCO)c([N+](=O)[O-])c3nonc23)CC1 | 56.2% (active) |
| COc1ccc(CCN2CC(C#N)=C3c4cc(OC)c(OC)cc4CCN3C2)cc1OC | 18.8% (inactive) |
| CCN(CC)c1ccc(NC(=O)c2ccccc2)cc1S(=O)(=O)Nc1ccccc1OC | 30.8% (inactive) |
| O=C(COc1ccc(Cl)cc1)NCc1nnc(SCC(=O)N2CCCCCC2)o1 | 3.1% (inactive) |
| COC(=O)c1cc(=O)nc2sc(-c3ccc(F)cc3)nn12 | 72.4% (active) |
| O=C(NN1C(=O)C2C3C=CC(C3)C2C1=O)c1ccncc1 (centres undefined) | -0.6% (inactive) |
| CC(=O)NC1=NN(C(C)=O)C(c2ccccc2)S1 (centres undefined) | 10.4% (inactive) |
| COc1c(/C=N/Nc2ccc([N+](=O)[O-])cc2[N+](=O)[O-])c(C)nn1-c1ccccc1 | 8.9% (inactive) |
| Cc1ccc(Nc2nc3ccccc3s2)cc1 | -5.9% (inactive) |
| O=S(=O)(NC1=NCCC1)c1cccc(NC(=S)NCCc2ccccc2)c1 | 2.3% (inactive) |
| O=C(c1ccc(OCC2CCCO2)cc1)N1CCc2ccccc2C1 (centres undefined) | 2.4% (inactive) |
| C(=N\N1CCN(Cc2ccccc2)CC1)/c1cccnc1 | 9.3% (inactive) |
| Cc1ccc(C(=O)c2c(NC(=O)c3ccccc3)sc(C)c2C)cc1 | 59.8% (active) |
| CCOC(=O)c1sc(/N=C/c2c(O)ccc3ccccc23)cc1C | 58.3% (active) |
| Cc1sc(NC(=O)c2ccccc2)c(C(=O)NCCN(C)C)c1C | -8.6% (inactive) |

| SMILES | inhibition |
| --- | --- |
| O=c1nc(Nc2ccc(OCc3ccccc3)cc2)sc2ncccc12 | 3% (inactive) |
| COc1ccc(OC)c(C2CC(=O)N3CN(c4ccccc4)CSC3=C2C#N)c1 (centres undefined) | 2.2% (inactive) |
| COc1ccccc1N1CCN(CCCCOc2cccc3ccccc23)CC1 | -10.7% (inactive) |
| COc1ccc(C(=O)C[N+]2(C)CCOCC2)cc1 | 81.3% (active) |
| C/C(=N\NC(=O)CCc1c[nH]c2ccccc12)c1ccc([N+](=O)[O-])cc1 | 7.7% (inactive) |
| CCOc1ccccc1NC(=O)c1ccc(NC(=O)c2ccco2)cc1 | -12.3% (inactive) |
| COc1cc2c(cc1OC)C1=C(C#N)CN(C3CCCCC3)CN1CC2 | 27.4% (inactive) |
| COc1ccc2c(c1)-c1nc(/N=C/c3cccc(OC)c3O)sc1CC2 | 65.8% (active) |
| CC(C)N(CC#CCC(O)(c1ccccc1)C1CCCC1)CCO (centres undefined) | 58.1% (active) |
| COc1ccc(OCC(=O)O/N=C(\N)Cc2cccs2)cc1 | 3.7% (inactive) |
| O=C(O)c1ccc(S(=O)(=O)N2CCCCCC2)cc1 | 2.4% (inactive) |
| COc1ccccc1-n1c(SCc2cc(=O)oc3cc(O)ccc23)nc2ccccc2c1=O | 8.3% (inactive) |
| Cc1c(C(=O)NN)sc(-c2ccccc2)c1C#N | -23.8% (inactive) |
| CCN(C(=O)c1ccnn1C)c1ccccc1 | -6.3% (inactive) |
| O=C(Nc1ccccc1OC(F)F)c1ccccc1 | 10.6% (inactive) |
| Cc1ccc(-c2cc(-c3ccccc3)nc(Cl)n2)cc1 | 16.6% (inactive) |
| Cc1cc(=O)n(-c2ccc(C(=O)O)cc2)[nH]1 | -22.8% (inactive) |
| Cc1conc1NC(c1cccs1)c1ccc2cccnc2c1O (centres undefined) | 13% (inactive) |
| COCc1c(C#N)c(NCCc2ccccc2)nc(C)c1[N+](=O)[O-] | 11.3% (inactive) |
| O=c1cc(-c2ccccc2)c2ccccc2[nH]1 | 9.9% (inactive) |
| COc1ccc(NC(=S)NN2CCN(C)CC2)cc1OC | 22.9% (inactive) |
| Cc1ccccc1NC(=O)N1CCC(C(=O)c2ccc(F)cc2)CC1 | -0.8% (inactive) |
| Cc1c(Br)c(=O)oc2c(Br)c(O)ccc12 | -26.1% (inactive) |
| O=C(Nc1ccccc1N1CCOCC1)c1cc(-c2ccncc2)nc2ccccc12 | 4.3% (inactive) |
| Clc1ccc(N=c2ssnc2Cl)cc1 | 78.7% (active) |

| SMILES | inhibition |
| --- | --- |
| CCc1ccc(NC(=S)/N=C(\N)Nc2nc(C)c3cc(CC)ccc3n2)cc1 | 11.4% (inactive) |
| C[C@]12CC[C@@H]3c4ccc(O)cc4CC[C@H]3[C@@H]1CC[C@@H]2O | -5.7% (inactive) |
| Cc1cc(/C=N\NC(=O)COc2cccc3cccnc23)c(C)n1-c1ccccc1 | 1.7% (inactive) |
| CC[n+]1ccc(/C=C/c2ccc(N(C)C)cc2)c2ccccc21 | 1% (inactive) |
| COCCCNC(=S)N1CCN(c2ccc([N+](=O)[O-])cc2)CC1 | 5% (inactive) |
| Cc1nc2ccccc2c(=O)n1/N=C/c1cn(-c2ccccc2)nc1-c1cccs1 | -10.8% (inactive) |
| CN(C)S(=O)(=O)c1cccc(NC(=O)c2cc(-c3cccs3)nn2-c2ccccc2)c1 | 2.9% (inactive) |
| CCOc1ccccc1C1CC(=O)NC(SCC(=O)Nc2nccs2)=C1C#N (centres undefined) | -8.2% (inactive) |
| O=C1/C(=C/c2cccnc2)SC(=NCc2ccccc2)N1Cc1ccccc1 | 7.3% (inactive) |
| Cc1nc2cc(NC(=O)N3CCCCC3)ccc2n1C | 16.1% (inactive) |
| O=c1[nH]c2cc3c(cc2cc1CN(CCCO)C(=S)NCc1ccco1)OCO3 | 11.2% (inactive) |
| O=C(O)/C(=C/c1ccco1)c1ccccc1 | -8% (inactive) |
| O=C(C1=C(c2ccccc2)C(=O)c2ccccc2C1=O)c1ccccc1 | 48.7% (inactive) |
| CCCCn1c(SCC(=O)OCC)nc2c1c(=O)[nH]c(=O)n2C | 3.6% (inactive) |
| COC(=O)c1ccc(OC(=O)c2ccco2)cc1 | -5% (inactive) |
| COc1ccc(C2CN=NC23CCCc2ccccc2C3=O)cc1 (centres undefined) | 3.1% (inactive) |
| Clc1ss/c(=N\c2ccccn2)c1Cl | -30.7% (inactive) |
| O=C(Nc1ccccc1NS(=O)(=O)c1ccc(F)cc1)C1CCCC1 | -1.7% (inactive) |
| NC(=O)COC(=O)c1c2c(nc3ccccc13)CCCC2 | -8.6% (inactive) |
| COc1ccc(Cc2nnc(NC(=O)c3c(-c4ccccc4)noc3C)s2)cc1 | 12.3% (inactive) |
| O=C(CSc1nc2ccccc2c(=O)[nH]1)c1ccc(O)cc1O | -5.9% (inactive) |
| O=C1CSc2ccc(C(=O)Nc3cccc(S(=O)(=O)Nc4ccc(Br)cc4)c3)cc2N1 | 62.8% (active) |
| Cc1nn(CC(=O)NCCc2ccccc2)c(C)c1[N+](=O)[O-] | 2.6% (inactive) |
| N#CCSCC(=O)Nc1ccccc1 | 7.9% (inactive) |
| CC1CCN(Cc2c(O)ccc3c(=O)c(-c4nc5ccccc5s4)c(N)oc23)CC1 | 11.2% (inactive) |

| SMILES | inhibition |
| --- | --- |
| Cc1nnsc1SCC(=O)O | -12.4% (inactive) |
| CN(CCO)c1nc(N)c2c(N)nc3c(c2c1C#N)CC(=O)N3C1CCCC1 | 64% (active) |
| COCCn1c(=NC(=O)C2COc3ccccc3O2)sc2cc(S(N)(=O)=O)ccc21 (centres undefined) | 12.8% (inactive) |
| O=C(Nc1cc2c(oc1=O)CCCC2=O)c1cccc(Cl)c1 | -17.4% (inactive) |
| CN(CC(=O)NC1CCCCCC1)S(=O)(=O)c1ccc2c(c1)n(C)c(=O)c(=O)n2C | 2.1% (inactive) |
| Cc1ccc(Cl)cc1N1CCN(C(=O)CN2C(=O)c3cccc4cccc2c34)CC1 | 12.6% (inactive) |
| Cc1ccc2nsnc2c1N | 8.5% (inactive) |
| O=C(NCCN1CCN(C(=O)c2cccs2)CC1)C(=O)Nc1ccc(Br)cc1 | -0.2% (inactive) |
| CCOC(=O)N1CCN(Cc2ccc(O)c3ncccc23)CC1 | 59.9% (active) |
| COc1cccc2cc(C(C)N(CCCN3CCOCC3)C(=S)Nc3cccc(C)c3)oc12 (centres undefined) | 5.2% (inactive) |
| CN(C)CCCNS(=O)(=O)c1ccc(Cl)s1 | 0% (inactive) |
| CCCC(=O)c1cc2c(cc1NC(=O)c1cccs1)OCCO2 | 6.8% (inactive) |
| Cc1ccc(NC(=O)NC2C(NC(=O)Nc3ccc(C)cc3)N(C)C(=O)N2C)cc1 (centres undefined) | 9.5% (inactive) |
| O=C(c1cc(Cl)ccc1[N+](=O)[O-])N1CCc2ccccc2C1 | 7.8% (inactive) |
| O=C(CCS(=O)(=O)c1ccccc1)N1CCOCC1 | -8.2% (inactive) |
| CN1C(=O)/C(=C/C=C2/CCCN2C)N(C)C1=S | 35.8% (inactive) |
| COc1ccc(C(=O)CNc2ccc3ccccc3c2)cc1 | 76.9% (active) |
| Cc1cc2ccccc2n1CCNC(=O)c1ccccc1 | -10.2% (inactive) |
| COc1cc2nc(CN(C)Cc3ccc(Cl)cc3)[nH]c(=O)c2cc1OC | 5.6% (inactive) |
| Cc1ncc(C[n+]2csc(CCOC(=O)CC34CC5CC(CC(C5)C3)C4)c2C)c(N)n1 | -0.1% (inactive) |
| COc1ccc(CNC(=O)C(c2cccs2)N(C(=O)c2csnn2)C2CC2)cc1 (centres undefined) | 93% (active) |
| Oc1c(Br)cc(Br)cc1C=NCc1ccc(F)cc1 | -4.2% (inactive) |
| CCc1ccc(NC(=O)c2ccccc2SC)cc1 | 7.2% (inactive) |
| Cc1nnc(SCC(=O)N2CC(=O)Nc3ccccc32)n1C | -5.6% (inactive) |
